# Results filed as inconclusive are left out. Entries that show only a call come without a potency. Activity calls are given as the source filed them. Unless noted, calls follow the shape of the dose curve; as a rule, active = well fitted curve in the direction sought with a large enough effect; inconclusive = small, poorly fitted or top-dose-only effect, or another doubt; inactive = no such curve, though single readings can be large; an effect the other way counts as inactive or inconclusive.
# Tests used:
# [1] = S16 Schwann cell PMP22 intronic element beta-lactamase assay (AID 624044; calls by dose curve; also: nearly all actives have a fitted effect of over 15% in size)
# How it was run: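 Rat S16 Schwann cells with beta-Lac driven by a PMP22 intronic element, compound-treated 24 h at 37 °C. LiveBLAzer FRET B/G read: 460 nm normalized to potassium clavulanate vs DMSO; 535 nm FRET as viability; concentration-effect curves classified.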
# [2] = Cytotoxicity counterscreen for NFkB agonists and antagonists (AID 624476); details: NFkB reporter cell line viability counterscreen;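 also: potency is read from the fitted curve at half-maximal effect; cells exposed to compound for 48 hours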
# [3] = qHTS Assay for Identification of Small Molecule Agonists for NFkB Signaling Pathway. (AID 624478)
# How it was run: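 NFkB-bla ME-180 cells (beta-lactamase reporter under NFkB response element) were plated overnight, treated with compound plus TNF alpha at 10 pM final (its EC50) for 5 hrs at 37 C, then loaded with LiveBLAzer substrate for 2 hrs.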
# [4] = qHTS Assay for Identification of Small Molecule Antagonists for NFkB Signaling Pathway. (AID 624479; calls by dose curve;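 also: pathway stimulated with TNF alpha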; also: potency is read from the fitted curve at half-maximal effect)
# [5] = Cell Proliferation Assay against the TMD8 Cell Line (AID 651645); details: TMD8 DLBCL cell line proliferation/viability; at 46.1 µM (top of the series);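 also: cells exposed to compound for 48 h before reading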
# How it was run: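 500 TMD8 cells/well, RPMI + Glutamax, no phenol red, 5% FBS; cpd added immediately; 48 h, 37C, 5% CO2; CellTiter-Glo, luminescence. Controls: DMSO = 100%, bortezomib 9.2 uM final = 0%.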
# [6] = target: Glutaminase kidney isoform, mitochondrial (Homo sapiens) (UniProt O94925); experiment: qHTS for Inhibitors of Glutaminase (GLS): LOPAC Validation (AID 624146);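 also: glutamate product detected by oxidase and peroxidase coupled Amplex red fluorescence gain; nearly all actives have a fitted effect of over 60% in size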
# How it was run: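 Glutamate formation by hKGA was monitored fluorometrically using coupled glutamate oxidase, HRP and Amplex Red. Substrate was added as 1 mM L-glutamine solution; incubation was 30 min at RT after an initial read.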
# [7] = qHTS of Trypanosoma Brucei Inhibitors: LOPAC Validation (AID 624147)
# How it was run: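 In this concentration-response screen, enzyme-free wells defined baseline while DMSO plates tracked drift. Each reaction combined TbPYK, substrate, compound and 130 uM ADP for 45 min at room temperature. Kinase-Glo Plus luminescence gave the signal.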
# [8] = target: Glucagon-like peptide 1 receptor (Homo sapiens) (UniProt P43220); experiment: qHTS of GLP-1 Receptor Agonists: LOPAC Validation (AID 624148);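 also: higher luminescence signal means agonism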
# How it was run: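 HEK293 cells stably co-expressing a cAMP-responsive luciferase reporter and a hypersensitive GLP-1R were plated 12 h at 37 °C and exposed to compounds for 4-6 hr at 37 °C, 5% CO2. Luminescence was read 12 min after adding detection reagent.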
# [9] = qHTS of Nrf2 Activators: LOPAC Validation (AID 624149)
# How it was run: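 AREc32 cells carrying an ARE-driven firefly luciferase were grown overnight in OPTI-MEM with 5% FBS, then exposed to compounds for 24 hr at 37 deg C. Luciferase signal was read after 30 min with Steady-Glo at RT.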
# [10] = HTS Assay for Allosteric Antagonists of the Human D2 Dopamine Receptor: Hit Validation in HTRF (AID 624455);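 also: stable D1 dopamine receptor cell line scored for blocking the D1 response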
# Excerpt: Dopamine receptors (DARs) are involved in the etiology and/or therapy of a number of neuropsychiatric and endocrine disorders. For instance, all receptor-based antiparkinsonian drugs work via stimulating the D2 DAR subtype whereas all FDA-approved antipsychotic agents are antagonists of this receptor. […] There are three different types of allosteric modulators that we are seeking, two of which will stimulate or augment receptor signaling, allosteric agonists and potentiators, while the third, allosteric antagonists, will attenuate receptor signaling. The present primary screening assay measures compound antagonism after an EC80 addition of dopamine by tracking calcium flux in a […], inducible Hek293 Trex D2 cell line. This assay measures activity of the hits in the D1 HTRF assay.
# NIH Chemical Genomics Center [NCGC]
# NIH Molecular Libraries Probe Centers Network [MLPCN]
# Assay Submitter (PI): David Sibley
# Cells stably expressing the D1 dopamine receptor will be run in an HTRF assay and compounds will be examined for the ability to inhibit the D1 mediated response.
# Chain of Glucagon-like peptide 1 receptor (Homo sapiens) (P43220 whole entry, looked up): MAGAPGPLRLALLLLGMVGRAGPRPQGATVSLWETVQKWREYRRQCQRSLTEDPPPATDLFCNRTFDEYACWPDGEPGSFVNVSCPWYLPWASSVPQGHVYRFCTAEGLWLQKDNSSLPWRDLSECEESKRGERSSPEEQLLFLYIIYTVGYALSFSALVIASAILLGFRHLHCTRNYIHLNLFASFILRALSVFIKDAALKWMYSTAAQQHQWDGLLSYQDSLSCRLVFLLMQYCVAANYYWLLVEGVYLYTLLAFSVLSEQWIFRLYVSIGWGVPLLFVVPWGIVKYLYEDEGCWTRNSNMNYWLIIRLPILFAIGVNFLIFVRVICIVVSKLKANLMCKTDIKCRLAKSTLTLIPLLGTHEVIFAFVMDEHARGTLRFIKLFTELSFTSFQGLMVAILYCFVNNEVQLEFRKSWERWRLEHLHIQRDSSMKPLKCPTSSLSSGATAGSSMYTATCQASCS
# Chain of Glutaminase kidney isoform, mitochondrial (Homo sapiens) (O94925 whole entry, looked up, canonical isoform): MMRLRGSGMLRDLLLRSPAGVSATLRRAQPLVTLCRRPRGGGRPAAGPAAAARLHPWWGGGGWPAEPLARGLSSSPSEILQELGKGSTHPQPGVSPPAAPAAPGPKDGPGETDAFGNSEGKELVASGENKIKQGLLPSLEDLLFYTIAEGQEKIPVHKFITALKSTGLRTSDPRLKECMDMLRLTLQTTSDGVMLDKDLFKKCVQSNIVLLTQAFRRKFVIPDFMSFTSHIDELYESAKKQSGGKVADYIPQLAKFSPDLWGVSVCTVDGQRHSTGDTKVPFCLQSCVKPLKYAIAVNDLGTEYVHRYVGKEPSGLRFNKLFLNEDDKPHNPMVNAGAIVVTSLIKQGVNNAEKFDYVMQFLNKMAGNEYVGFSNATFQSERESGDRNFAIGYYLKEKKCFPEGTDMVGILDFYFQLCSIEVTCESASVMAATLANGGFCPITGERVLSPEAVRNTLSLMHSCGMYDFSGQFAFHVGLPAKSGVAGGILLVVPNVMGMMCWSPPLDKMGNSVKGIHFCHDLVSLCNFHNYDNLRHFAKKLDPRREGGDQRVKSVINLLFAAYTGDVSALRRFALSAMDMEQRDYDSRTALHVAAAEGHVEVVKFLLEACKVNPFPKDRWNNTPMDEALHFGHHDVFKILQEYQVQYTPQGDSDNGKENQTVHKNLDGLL
smiles,measurement,setting,value
Nc1nc2c(c(=O)[nH]1)N(C=O)[C@H](CNc1ccc(C(=O)N[C@@H](CCC(=O)O)C(=O)O)cc1)CN2,Potency,[1],inactive
COc1cc2c(cc1OC)[C@@H]1C(=O)c3ccc4c(c3O[C@@H]1CO2)C=CC(C)(C)O4,Potency,[2],26.4 µM (active)
same,outcome,[3],inactive
same,Potency,[4],inactive
same,viability (% of control),[5],2.43%
COc1cc(C)c(Sc2cnc(NC(=O)c3ccc(CNC(C)C(C)(C)C)cc3)s2)cc1C(=O)N1CCN(C(C)=O)CC1 (stereo not drawn),outcome,[3],inactive
same,Potency,[4],26.6 µM (active)
same,viability (% of control),[5],18.7%
COc1ccc2c(c1OC)C(=O)OC2[C@H]1c2c(cc3c(c2OC)OCO3)CCN1C (stereo partly drawn),Potency,[1],inactive
OCC(O)C(O)C(O)CO (stereo not drawn),Potency,[1],inactive
COc1ccc([C@@H]2CNC(=O)C2)cc1OC1CCCC1,Potency,[1],inactive
CN[C@H](CC(C)C)C(=O)N[C@H]1C(=O)N[C@@H](CC(N)=O)C(=O)N[C@@H]2C(=O)N[C@H]3C(=O)N[C@H](C(=O)N[C@H](C(=O)O)c4cc(O)cc(O)c4-c4cc3ccc4O)[C@H](O)c3ccc(c(Cl)c3)Oc3cc2cc(c3O[C@@H]2O[C@H](CO)[C@@H](O)[C@H](O)[C@@H]2O[C@H]2C[C@](C)(N)[C@H](O)[C@H](C)O2)Oc2ccc(cc2Cl)[C@H]1O,outcome,[6],inactive
same,outcome,[7],inactive
same,outcome,[8],inactive
same,outcome,[9],inactive
same,outcome,[10],inactive
O=c1[nH]c(=O)n([C@H]2C[C@@H](O)[C@@H](CO)O2)cc1C=CBr,outcome,[6],inactive
same,outcome,[7],inactive
same,outcome,[8],inactive
same,outcome,[9],inactive
same,outcome,[10],inactive
N#Cc1ccc(COC[C@H]2O[C@@H](n3c(NCc4ccc(Cl)c(Cl)c4)nc4c(N)ncnc43)[C@@H](O)[C@@H]2O)cc1,outcome,[3],inactive
same,viability (% of control),[5],1.09%
